Results on 3 compounds are retold here after PubChem BioAssay AID1117294 (Broad Institute, 2014).

Activity calls are given as the source filed them.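 The calls were made as follows: active = Lowers HeLa cell ATP signal, with fitted half-maximal potency at most twice the top tested dose in every run; inconclusive = runs disagree, or fits flat mid-range or poor; inactive = every run inactive, including signal rising.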

This experiment is described as follows: cervical carcinoma cell viability loss – CellTiter-Glo luminescence, dry powder, set 3, cytotoxicity control, dose response (AID 1117294). The following applies: HeLa viability, ATP luminescence (CellTiter-Glo), 72 h; at 0.05 µM.
With `COc1ccc(C(=O)O)cc1S(=O)(=O)Nc1ccc(N2CCCCC2)cc1C(F)(F)F`, the max activity was -17% (inactive). To `COc1ccc(C(=O)O)cc1S(=O)(=O)Nc1cc(C(F)(F)F)ccc1N1CCN(C(C)=O)CC1` belongs -16.6% (inactive).

On to `COc1ccc(C2=NN(c3ccc(C(=O)O)cc3)C(c3ccc(OC)c(OC)c3)C2)cc1` (stereo not drawn), for which the max activity is -16.2% (inactive).
